Out of some 300,000 compounds screened, about 2,300 (0.77%) were called active.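 Rule for the calls: active = mean activation of at least 80% with every replicate also reaching 80%; inconclusive = mean reaches 80% but some replicate falls short; inactive = the rest.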 Many of the other results were omitted from the sample, so actives are more common in it than they were.
Test: MITF-driven TRPM1 luciferase induction in melanoma cells – cell-based, SK-MEL-5, single point, primary screen (AID 588334);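 note: 0% = neutral control wells and 100% = parthenolide positive control wells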
Conditions: SK-MEL-5 TRPM1-promoter luciferase, 24 h; at 12.5 µM; hits give high values; % of positive control, neutral wells = 0

activation, active:
COC(=O)c1cn(CC(=O)NCc2cccs2)c2ccccc12 81.5%
Cc1cc(C)c2nc(NC(=O)C3CCCO3)sc2c1 (centres undefined) 81.4%
Cc1ccccc1OCC(=O)Nc1ccc2c(c1)ncn2C 152%
CCCCc1ccc(NC(=S)N2CCCC(CO)C2)cc1 (centres undefined) 105%
Cc1ccn(-c2cccc(-n3ccc(C)n3)n2)n1 119%
CC(=O)Nc1cccc(-c2csc(Nc3cccc(C)n3)n2)c1 137%
Cc1ccnc(NC(=O)c2ccc(NC(=O)c3ccco3)cc2)c1 109%
CN(C)S(=O)(=O)c1ccc2oc(SCC(=O)Nc3ccccc3F)nc2c1 114%
COc1ccc([C@H]2CC(=O)C=C(/C=C/c3ccccc3)C2)cc1 84.7%

activation, inactive:
COc1ccc(S(=O)(=O)N2CCc3ccccc32)cc1C(=O)Nc1cc(S(C)(=O)=O)ccc1Cl -34%
COc1ccc(-c2csc(-c3cccs3)n2)cc1OC 56.3%
CN1CCOC1c1ccc(C2OCCN2C)cc1 (centres undefined) -9.68%
O=C(c1ccc(CSc2ccccc2)cc1)N1CCCCCC1 61.5%
Clc1ccc(-c2csc(-c3ccncc3)n2)cc1 33.5%
Cc1ccc(S(=O)(=O)N2CCN(C(=O)COC(=O)/C=C/c3cccc(Cl)c3)CC2)c(C)c1 4.12%
O=C(NNC(=S)NC1CCCCC1)c1ccccc1Cl 9.14%
CNN/C(N=Cc1ccc([N+](=O)[O-])s1)=N\S(=O)(=O)c1cc(C)c(Cl)cc1SCc1ccccc1 -22.7%
CC(C(=O)N1CCc2ccccc21)N(C)CC(=O)Nc1ccc(F)cc1 (centres undefined) 13.5%
CN(CCc1ccccc1)C(=O)c1cccc(NC(=O)Cc2cccc(NC(=O)C3CCCN(C(=O)CCc4ccccc4)C3)c2)c1 (centres undefined) -13.3%
CC1CN(Cc2ccccc2)C(=S)NC1=O (centres undefined) 3.25%
O=C(C[C@H]1C[C@H](C(=O)N2CCOCC2)[C@@]2(CCC3CCCC3)c3[nH]c4ccc(Cl)cc4c3CCN2C1=O)NCc1ccco1 -16.1%
O=C(CNC(=O)c1cc(S(=O)(=O)N2CCOCC2)ccc1N1CCCC1)Nc1ccc(F)c(F)c1 -3.17%
CN(C)c1cc[n+](Cc2ccccc2)cc1 -11.3%
COc1ccc(-c2noc(CCCC(=O)NC3CCCC3)n2)cc1OC 4.98%
CC(C)(C)c1nnc2sc(SCC(O)=C(C#N)c3nc4ccccc4[nH]3)nn2c1=O 7.19%
CC(C)N(C(=O)[C@H]1C[C@H](CC(=O)NC(C)(C)C)C(=O)N2CCc3c([nH]c4ccc(Cl)cc34)[C@]12C)C(C)C -26.3%
CCCCNc1c(-c2ccc(OC)c(Sc3ccc(OC)cc3)c2)nc2ccc(Cl)cn12 4.02%
CCCCN(C(=O)c1cccc(N2C(=O)c3ccccc3C2=O)c1)c1c(N)n(CCCC)c(=O)[nH]c1=O -1.35%
COc1cc2c(cc1CNC[C@H]1O[C@@H](n3cnc(C(N)=O)n3)[C@H](O)[C@@H]1O)OCO2 -7.21%
COc1ccc(S(=O)(=O)Nc2cccc3c2O[C@H](CN(C)S(=O)(=O)c2ccc(OC)cc2)[C@@H](C)CN([C@H](C)CO)C3=O)cc1 0.473%
CC(C)Cc1nnc(N)s1 -14.5%
O=Cc1ccc(Oc2cccc(C(F)(F)F)c2)nc1 2.89%
COc1cc(/C=C/c2ccc(/C=C/c3cc(OC)c(OC)c(OC)c3)cc2)cc(OC)c1OC -15.7%
Cc1ccc(C(=O)NC(=S)Nc2ccccc2C)cc1 51.8%
O=C(O)c1ccc(Cn2cnc3c(=S)nc[nH]c32)cc1 6.13%
COc1ccc(-c2ccc3c(c2)[C@@H]2C[C@H](N(C)S(=O)(=O)c4ccccc4)[C@H]([C@H](C)O)C(=O)N2CC3)cc1 -7.92%
CCOc1ccccc1/C=N/Nc1nc2ccccc2o1 13.3%
O=C(/C=C/c1ccc(Cl)cc1)Nc1ccc(S(=O)(=O)Nc2ncccn2)cc1 -11.3%
COc1cc(C(=O)OCc2cc(=O)n3ccsc3n2)ccc1OC(C)C 25%
COc1ccc(CN2C(CC(=O)Nc3cccnc3)c3ccc(C(F)(F)F)cc3S2(=O)=O)cc1 (centres undefined) 11.4%
Cc1ccc2sc(NNC(=O)c3ccc4c(c3)OCCO4)nc2c1C -0.623%
Cc1ccc(C(=O)O)c(NC=O)c1OCc1ccccc1 11%
C=CCC[C@H](Cc1ccc(F)cc1)C(=O)OC[C@@H](NC(=O)[C@@H](CC=C)CC(=O)N[C@H](CO)Cc1ccccc1)C(C)(C)C -0.905%
Cc1cccc(NC(=O)c2ccc(S(=O)(=O)N(C)c3ccccc3)cc2)n1 1.38%
O=C(NCCc1ccccc1)c1ccc2c(c1)N(Cc1ccccc1)CCS2 39.9%
O=C(OCCOc1ccccc1Cl)c1cc(S(=O)(=O)N2CCCCC2)ccc1N1CCOCC1 -10.6%
O=C(N[C@H]1C/C=C\C(c2cccc(F)c2)N(Cc2ccccc2)C(=O)C1)OCC1c2ccccc2-c2ccccc21 (some centres undefined) 20.8%
O=C(Nc1ccccc1)c1ccc2c(c1)OCCCO2 24.5%
NC(=O)C1CCN(C(=O)c2cc(S(=O)(=O)N3CCN(c4ccccc4)CC3)ccc2Cl)CC1 -3.4%

Source: PubChem BioAssay AID588334 (Broad Institute, 2011)
